Laboratory results as given in the supplement of paper PMC10849652.
Targets with a hit are over-represented here; the source holds about 8,800 in all. About 0.5% of all pairs of compound and target were hits. A number with no mark means an inactive call.

These targets were tested with CCCS(=O)(=O)Nc1ccc(F)c(C(=O)c2c[nH]c3ncc(-c4ccc(Cl)cc4)cc23)c1F [vemurafenib] (assay: log2 fold change, soluble protein after heating vs DMSO (PISA); higher = thermal stabilisation; K562 lysate, 10 uM; active = over 0.2 and 3.5 SD of the protein, either way, in both replicates (recomputed)).
Outline: (§1)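 Dounce homogenisation of K562 pellets in PBS pH 7.4 with 1 mM MgCl2 produced a crude extract, used at 1 mg/mL protein. Exposure to 10 μM compound lasted 30 min, and aliquots were then heated for 3 min across 48°C-58°C, pooled and brought to 0.5% NP-40 at 4°C. The supernatant after 21,000xg for 90 min was quantified by TMTpro 16plex LC-MS/MS with channel sums equalised. Duplicate values are given as log-two fold change in thermal stability relative to solvent controls.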

Sequence of UniProt Q9NTK5 (Q9NTK5 whole entry, looked up): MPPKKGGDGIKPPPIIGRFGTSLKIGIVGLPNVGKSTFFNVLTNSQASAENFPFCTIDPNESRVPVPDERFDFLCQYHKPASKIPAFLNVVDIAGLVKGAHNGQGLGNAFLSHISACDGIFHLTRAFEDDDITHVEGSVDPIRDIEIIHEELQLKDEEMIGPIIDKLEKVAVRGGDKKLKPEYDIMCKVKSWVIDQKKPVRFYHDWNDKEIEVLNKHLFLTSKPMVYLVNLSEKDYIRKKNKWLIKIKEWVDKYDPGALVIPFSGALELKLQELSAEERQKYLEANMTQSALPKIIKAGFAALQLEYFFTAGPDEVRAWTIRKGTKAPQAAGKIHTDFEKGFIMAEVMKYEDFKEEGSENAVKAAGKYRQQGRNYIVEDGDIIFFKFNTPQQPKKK
Sequence of UniProt Q9Y314 (Q9Y314 whole entry, looked up): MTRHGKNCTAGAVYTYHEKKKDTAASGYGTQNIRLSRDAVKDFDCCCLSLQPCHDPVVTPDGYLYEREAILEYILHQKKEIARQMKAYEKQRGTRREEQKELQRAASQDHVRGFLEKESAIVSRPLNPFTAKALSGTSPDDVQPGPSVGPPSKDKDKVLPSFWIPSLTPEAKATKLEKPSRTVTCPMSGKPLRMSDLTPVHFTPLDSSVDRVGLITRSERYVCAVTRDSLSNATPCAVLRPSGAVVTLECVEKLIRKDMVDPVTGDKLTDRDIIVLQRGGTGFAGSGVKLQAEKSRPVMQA
Sequence of UniProt Q86W56 (Q86W56 whole entry, looked up): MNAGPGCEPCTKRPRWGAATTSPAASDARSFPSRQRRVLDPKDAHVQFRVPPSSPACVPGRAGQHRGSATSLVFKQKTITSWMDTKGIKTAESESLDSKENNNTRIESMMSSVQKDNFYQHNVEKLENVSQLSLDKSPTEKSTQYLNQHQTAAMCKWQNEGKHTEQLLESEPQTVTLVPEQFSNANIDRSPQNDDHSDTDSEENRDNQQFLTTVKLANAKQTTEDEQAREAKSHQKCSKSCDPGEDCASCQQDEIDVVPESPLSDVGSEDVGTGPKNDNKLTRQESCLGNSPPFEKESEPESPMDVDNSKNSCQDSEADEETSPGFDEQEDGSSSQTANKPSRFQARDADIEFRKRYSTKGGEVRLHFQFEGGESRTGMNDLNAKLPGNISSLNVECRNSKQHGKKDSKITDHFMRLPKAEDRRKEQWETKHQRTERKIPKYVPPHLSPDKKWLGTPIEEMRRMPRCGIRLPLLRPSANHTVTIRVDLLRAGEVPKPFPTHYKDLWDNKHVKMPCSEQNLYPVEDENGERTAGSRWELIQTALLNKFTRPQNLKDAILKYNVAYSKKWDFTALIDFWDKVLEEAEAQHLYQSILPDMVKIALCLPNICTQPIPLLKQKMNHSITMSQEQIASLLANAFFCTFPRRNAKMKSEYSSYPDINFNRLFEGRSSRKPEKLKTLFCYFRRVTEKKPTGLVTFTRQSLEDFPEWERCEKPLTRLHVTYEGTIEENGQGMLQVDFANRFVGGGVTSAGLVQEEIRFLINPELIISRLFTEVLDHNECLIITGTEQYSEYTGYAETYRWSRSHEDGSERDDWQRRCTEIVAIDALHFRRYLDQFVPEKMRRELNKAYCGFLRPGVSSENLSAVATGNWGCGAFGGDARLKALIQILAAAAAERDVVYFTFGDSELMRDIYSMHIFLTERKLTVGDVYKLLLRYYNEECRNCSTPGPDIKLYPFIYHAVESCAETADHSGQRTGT
Sequence of UniProt O15294 (O15294 whole entry, looked up): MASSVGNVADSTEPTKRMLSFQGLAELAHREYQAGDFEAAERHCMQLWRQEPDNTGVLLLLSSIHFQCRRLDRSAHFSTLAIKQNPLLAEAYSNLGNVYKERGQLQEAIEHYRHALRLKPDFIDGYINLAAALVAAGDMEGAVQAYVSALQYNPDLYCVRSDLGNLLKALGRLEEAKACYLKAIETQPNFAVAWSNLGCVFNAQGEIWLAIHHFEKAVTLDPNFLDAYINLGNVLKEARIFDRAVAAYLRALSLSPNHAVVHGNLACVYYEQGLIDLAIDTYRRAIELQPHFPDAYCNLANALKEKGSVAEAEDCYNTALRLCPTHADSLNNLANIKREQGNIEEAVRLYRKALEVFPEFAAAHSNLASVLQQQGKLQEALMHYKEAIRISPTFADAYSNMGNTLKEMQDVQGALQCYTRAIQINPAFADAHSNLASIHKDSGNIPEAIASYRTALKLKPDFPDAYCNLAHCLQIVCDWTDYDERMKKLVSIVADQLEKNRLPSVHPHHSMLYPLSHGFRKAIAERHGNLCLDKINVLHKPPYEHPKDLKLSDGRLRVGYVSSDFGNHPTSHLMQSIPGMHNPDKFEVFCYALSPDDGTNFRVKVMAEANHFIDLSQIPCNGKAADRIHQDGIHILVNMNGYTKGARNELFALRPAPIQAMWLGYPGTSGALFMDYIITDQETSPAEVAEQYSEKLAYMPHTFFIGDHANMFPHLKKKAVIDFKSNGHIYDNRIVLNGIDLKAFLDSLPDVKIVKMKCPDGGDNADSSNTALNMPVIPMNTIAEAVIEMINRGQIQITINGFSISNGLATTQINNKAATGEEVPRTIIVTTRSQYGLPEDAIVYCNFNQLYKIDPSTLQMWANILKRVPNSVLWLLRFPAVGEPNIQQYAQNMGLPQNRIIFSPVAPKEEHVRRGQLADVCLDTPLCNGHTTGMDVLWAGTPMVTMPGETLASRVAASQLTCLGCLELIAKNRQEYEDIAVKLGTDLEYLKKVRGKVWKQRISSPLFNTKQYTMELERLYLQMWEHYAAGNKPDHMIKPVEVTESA
Sequence of UniProt Q9H4L5 (Q9H4L5 whole entry, looked up): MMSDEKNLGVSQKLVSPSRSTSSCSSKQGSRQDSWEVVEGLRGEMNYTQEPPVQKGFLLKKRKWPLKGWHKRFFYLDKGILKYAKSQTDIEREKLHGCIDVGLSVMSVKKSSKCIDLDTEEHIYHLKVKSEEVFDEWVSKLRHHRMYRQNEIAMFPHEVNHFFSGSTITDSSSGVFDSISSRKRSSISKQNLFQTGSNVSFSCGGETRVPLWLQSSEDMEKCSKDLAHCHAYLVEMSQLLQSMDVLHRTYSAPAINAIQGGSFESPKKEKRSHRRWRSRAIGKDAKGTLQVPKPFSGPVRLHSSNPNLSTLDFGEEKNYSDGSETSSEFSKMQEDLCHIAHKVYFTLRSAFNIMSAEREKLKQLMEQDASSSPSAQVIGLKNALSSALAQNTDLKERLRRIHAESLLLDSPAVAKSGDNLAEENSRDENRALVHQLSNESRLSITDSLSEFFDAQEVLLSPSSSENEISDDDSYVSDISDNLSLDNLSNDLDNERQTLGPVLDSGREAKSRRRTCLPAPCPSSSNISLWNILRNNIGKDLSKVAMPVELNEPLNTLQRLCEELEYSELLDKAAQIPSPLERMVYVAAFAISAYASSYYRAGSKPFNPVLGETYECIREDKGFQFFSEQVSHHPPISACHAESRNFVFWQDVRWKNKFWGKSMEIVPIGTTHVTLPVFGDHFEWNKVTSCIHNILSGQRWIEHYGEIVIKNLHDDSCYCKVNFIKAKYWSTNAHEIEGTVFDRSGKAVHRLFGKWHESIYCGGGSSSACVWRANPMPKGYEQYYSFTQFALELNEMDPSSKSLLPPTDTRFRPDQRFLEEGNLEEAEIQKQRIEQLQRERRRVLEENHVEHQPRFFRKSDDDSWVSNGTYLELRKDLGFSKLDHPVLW
Sequence of UniProt Q9Y217 (Q9Y217 whole entry, looked up): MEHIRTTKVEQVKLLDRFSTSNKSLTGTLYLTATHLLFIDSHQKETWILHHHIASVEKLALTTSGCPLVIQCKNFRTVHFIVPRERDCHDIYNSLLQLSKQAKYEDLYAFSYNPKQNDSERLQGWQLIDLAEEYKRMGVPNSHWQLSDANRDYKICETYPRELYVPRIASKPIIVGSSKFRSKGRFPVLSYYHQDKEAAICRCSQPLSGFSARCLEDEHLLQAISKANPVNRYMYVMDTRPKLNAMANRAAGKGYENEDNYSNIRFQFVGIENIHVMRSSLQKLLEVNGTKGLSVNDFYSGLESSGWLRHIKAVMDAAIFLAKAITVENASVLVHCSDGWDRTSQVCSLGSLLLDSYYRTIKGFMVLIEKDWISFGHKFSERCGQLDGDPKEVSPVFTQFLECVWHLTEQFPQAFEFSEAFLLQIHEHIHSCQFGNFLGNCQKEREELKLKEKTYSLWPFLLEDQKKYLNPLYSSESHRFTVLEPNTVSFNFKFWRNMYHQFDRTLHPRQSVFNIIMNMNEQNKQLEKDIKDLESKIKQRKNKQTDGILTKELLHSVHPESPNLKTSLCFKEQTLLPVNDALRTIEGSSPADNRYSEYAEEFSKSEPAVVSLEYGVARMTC
Sequence of UniProt Q9BRA0 (Q9BRA0 whole entry, looked up): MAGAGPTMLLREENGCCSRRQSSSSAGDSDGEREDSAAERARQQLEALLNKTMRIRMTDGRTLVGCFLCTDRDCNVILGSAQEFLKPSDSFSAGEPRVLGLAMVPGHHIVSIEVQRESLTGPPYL
Sequence of UniProt Q5TEU4 (Q5TEU4 whole entry, looked up): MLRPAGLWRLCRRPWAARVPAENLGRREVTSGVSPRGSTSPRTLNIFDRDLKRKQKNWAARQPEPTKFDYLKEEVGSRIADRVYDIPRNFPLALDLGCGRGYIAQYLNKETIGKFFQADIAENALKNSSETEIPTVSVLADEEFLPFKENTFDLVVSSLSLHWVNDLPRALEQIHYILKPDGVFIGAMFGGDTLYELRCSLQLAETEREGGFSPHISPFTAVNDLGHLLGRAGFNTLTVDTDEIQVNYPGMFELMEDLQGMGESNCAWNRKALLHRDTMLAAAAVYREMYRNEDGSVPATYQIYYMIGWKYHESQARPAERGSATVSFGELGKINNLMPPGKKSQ
Sequence of UniProt Q96IY1 (Q96IY1 whole entry, looked up): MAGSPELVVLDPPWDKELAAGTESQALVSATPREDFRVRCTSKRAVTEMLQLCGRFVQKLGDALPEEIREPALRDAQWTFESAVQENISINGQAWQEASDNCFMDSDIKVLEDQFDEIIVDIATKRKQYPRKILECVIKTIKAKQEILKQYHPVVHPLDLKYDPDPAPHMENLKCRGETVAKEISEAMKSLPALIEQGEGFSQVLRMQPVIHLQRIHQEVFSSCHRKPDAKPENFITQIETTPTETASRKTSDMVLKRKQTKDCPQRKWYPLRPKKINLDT

Target	log2 fold change
MRPL53 (UniProt Q96EL3)	-0.006
NEBL isoform 2 (UniProt O76041)	0.014
PAIP2 (UniProt Q9BPZ3)	0
NEK9 (UniProt Q8TD19)	-0.001
PARG (UniProt Q86W56)	0.028
NGLY1 (UniProt Q96IV0)	0.015
NOSIP (UniProt Q9Y314)	-0.008
NEXN (UniProt Q0ZGT2)	0.073
NEBL (UniProt O76041)	0.034
MTHFD1L (UniProt B7ZM99)	0.01
PANK1 (UniProt Q8TE04)	0.086
NUDT5 (UniProt Q9UKK9)	-0.019
NSL1 (UniProt Q96IY1)	-0.017
MYO1D (UniProt O94832)	0.073
NCK1 (UniProt P16333)	0.049
OGT (UniProt O15294)	0.012
NCOR1 (UniProt O75376)	-0.005
NDUFAF5 (UniProt Q5TEU4)	-0.015

Target	log2 fold change
MSI2 (UniProt Q96DH6)	0.039
NAA38 isoform 2 (UniProt Q9BRA0)	0.049
OSBPL3 isoform 2 (UniProt Q9H4L5)	0.018
OLA1 (UniProt Q9NTK5)	0.025
MRPS12 (UniProt O15235)	0.062
NFIC (UniProt P08651)	-0.071
NPTN (UniProt Q9Y639)	-0.028
OTC (UniProt P00480)	0.072
NDC1 (UniProt Q9BTX1)	0.053
NNT (UniProt Q13423)	0.012
NUP160 (UniProt Q12769)	-0.039
NFATC1 (UniProt O95644)	0.004
MTMR6 (UniProt Q9Y217)	0.038
NARS2 (UniProt Q96I59)	0.022
NSA2 (UniProt O95478)	-0.035
PAN2 isoform 2 (UniProt Q504Q3)	0.072
NIPBL (UniProt Q6KC79)	-0.015

The targets below were run with CCCS(=O)(=O)Nc1ccc(F)c(C(=O)c2c[nH]c3ncc(Cl)cc23)c1F in the same assay as above.
Outline: as §1

Target	log2 fold change
MRPL53 (UniProt Q96EL3)	-0.01
NEBL isoform 2 (UniProt O76041)	0.009
PAIP2 (UniProt Q9BPZ3)	-0.013
NEK9 (UniProt Q8TD19)	0.054
PARG (UniProt Q86W56)	0.033
NGLY1 (UniProt Q96IV0)	0.01
NOSIP (UniProt Q9Y314)	0.034
NEXN (UniProt Q0ZGT2)	0.218
NEBL (UniProt O76041)	-0.027
MTHFD1L (UniProt B7ZM99)	0
PANK1 (UniProt Q8TE04)	0.036
NUDT5 (UniProt Q9UKK9)	-0.001
NSL1 (UniProt Q96IY1)	0
MYO1D (UniProt O94832)	0.018
NCK1 (UniProt P16333)	0.003
OGT (UniProt O15294)	0.015
NCOR1 (UniProt O75376)	-0.01
NDUFAF5 (UniProt Q5TEU4)	0.007

Target	log2 fold change
MSI2 (UniProt Q96DH6)	-0.007
NAA38 isoform 2 (UniProt Q9BRA0)	0.014
OSBPL3 isoform 2 (UniProt Q9H4L5)	0.01
OLA1 (UniProt Q9NTK5)	0.001
MRPS12 (UniProt O15235)	0.035
NFIC (UniProt P08651)	0.014
NPTN (UniProt Q9Y639)	-0.042
OTC (UniProt P00480)	-0.063
NDC1 (UniProt Q9BTX1)	-0.051
NNT (UniProt Q13423)	-0.015
NUP160 (UniProt Q12769)	0.02
NFATC1 (UniProt O95644)	0.058
MTMR6 (UniProt Q9Y217)	0.012
NARS2 (UniProt Q96I59)	0.028
NSA2 (UniProt O95478)	0.101
PAN2 isoform 2 (UniProt Q504Q3)	0.031
NIPBL (UniProt Q6KC79)	0.091

What follows are targets tested with CCN(CCCOc1ccc2c(Nc3cc(CC(=O)Nc4cccc(F)c4)[nH]n3)ncnc2c1)CCOP(=O)(O)O [barasertib] in the same assay as above.
Outline: as §1

Target	log2 fold change
MRPL53 (UniProt Q96EL3)	0.032
NEBL isoform 2 (UniProt O76041)	-0.078
PAIP2 (UniProt Q9BPZ3)	0.272 (active)
NEK9 (UniProt Q8TD19)	-0.008
PARG (UniProt Q86W56)	0.008
NGLY1 (UniProt Q96IV0)	0.043
NOSIP (UniProt Q9Y314)	0.012
NEXN (UniProt Q0ZGT2)	0.101
NEBL (UniProt O76041)	0.066
MTHFD1L (UniProt B7ZM99)	-0.033
PANK1 (UniProt Q8TE04)	0.097
NUDT5 (UniProt Q9UKK9)	-0.042
NSL1 (UniProt Q96IY1)	-0.06
MYO1D (UniProt O94832)	0.05
NCK1 (UniProt P16333)	-0.008
OGT (UniProt O15294)	0.031
NCOR1 (UniProt O75376)	0.018
NDUFAF5 (UniProt Q5TEU4)	-0.032

Target	log2 fold change
MSI2 (UniProt Q96DH6)	0.009
NAA38 isoform 2 (UniProt Q9BRA0)	0.09
OSBPL3 isoform 2 (UniProt Q9H4L5)	0.005
OLA1 (UniProt Q9NTK5)	0.012
MRPS12 (UniProt O15235)	0.003
NFIC (UniProt P08651)	-0.106
NPTN (UniProt Q9Y639)	0.007
OTC (UniProt P00480)	0.063
NDC1 (UniProt Q9BTX1)	0.075
NNT (UniProt Q13423)	0.013
NUP160 (UniProt Q12769)	0.052
NFATC1 (UniProt O95644)	-0.015
MTMR6 (UniProt Q9Y217)	0.018
NARS2 (UniProt Q96I59)	0
NSA2 (UniProt O95478)	-0.093
PAN2 isoform 2 (UniProt Q504Q3)	0.03
NIPBL (UniProt Q6KC79)	0.017
